Here are results for six compounds from PubChem BioAssay (NCATS).

Molecules are shown by their SMILES. “And” between values parts separate entries of the source, which are not always exact repeats. Equal values may be shown once. Results filed as inconclusive are left out. The source made the active and inactive calls. Unless noted, calls come from the whole dose curve.

The target in assay [1] is Glucocorticoid receptor (Homo sapiens) (UniProt P04150). Put plainly: qHTS assay for small molecule agonists of glucocorticoid receptor signaling (AID 588532; active = well fitted curve in the direction sought with a large enough effect in the signal ratio, with a control signal flat; the % refers to the signal ratio;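 note: 100% = dexamethasone at 0.1 µM and 0% = DMSO only wells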). The settings on record: HeLa MMTV-bla, beta-lactamase ratio, agonist, 18 h; activation: stronger effect = higher value, percent of dexamethasone control, DMSO zero. The gist of the method:
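Titration series, up to 92 uM, applied to GRE-bla HeLa cells for 18 h at 37 C. Detection by CCF4 FRET substrate after 2 h at RT.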

The target in assay [2] is Peroxisome proliferator-activated receptor delta (Homo sapiens) (UniProt Q03181). Put plainly: qHTS assay for small molecule agonists of peroxisome proliferator-activated receptor delta signaling (AID 588534).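 Note: 0% = DMSO basal wells and 100% = positive control agonist at 10 µM.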 The gist of the method: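 Cells carrying a PPAR-delta beta-lactamase reporter were treated with compounds for 18 h at 37 °C in agonist mode. CCF4 fluorescence was read after 2 h; EC50 and efficacy from Hill fits.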
For orientation: qHTS replaces the single test concentration by a dilution series.

Assay [3] in a line: qHTS assay for small molecule antagonists of peroxisome proliferator-activated receptor delta signaling (AID 588535).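 Note: cells co-treated with a PPAR-delta agonist as stimulator during compound exposure.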 The settings on record: HEK293T PPARd-UAS-bla, beta-lactamase FRET ratio, 18 h; 460 nm channel. The gist of the method: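 Reporter: UAS-bla under PPAR-delta response element, HEK293T host. Medium: 2% charcoal/dextran FBS. Dosing: titration, 18 hrs, 37 C. Detection: CCF4, 2 hrs RT, 405 ex/460 and 530 em.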

The target of assay [4] is Peroxisome proliferator-activated receptor gamma (Homo sapiens) (UniProt P37231). Put plainly: qHTS assay for small molecule agonists of peroxisome proliferator-activated receptor gamma signaling (AID 588536; active = well fitted curve in the direction sought with a large enough effect in the signal ratio, with a control signal flat, not every such curve was filed as active; the % refers to the signal ratio;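 note: 0% = DMSO basal wells and 100% = rosiglitazone at 2 µM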). The essentials: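 HEK293 UAS-bla reporter line, 1% charcoal/dextran FBS; titration, 16 h, 37 C; CCF4 loading 2 h RT; fluorescence 460/530 nm. Normalized to rosiglitazone 2 uM = 100%, DMSO = 0%.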

For assay [5] the target is unchanged. Put plainly: qHTS assay for small molecule antagonists of peroxisome proliferator-activated receptor gamma signaling (AID 588537; active = well fitted inhibition curve with a large enough effect in the signal ratio, with a control signal flat, not every such curve was filed as active; the % refers to the signal ratio;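 note: reporter cells co-stimulated with 50 nM rosiglitazone agonist during compound treatment; % of control where 0% means no effect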). The essentials:
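We seeded GeneBLAzer HEK293 reporter cells at 3000 per well, allowed 6-6.5 h attachment at 37 C, then co-treated with test compound titrations and 50 nM rosiglitazone overnight (16 h). Inhibition was quantified from 460/530 nm emission ratios.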

In assay [6] the target is Vitamin D3 receptor (Homo sapiens) (UniProt P11473). Put plainly: qHTS assay for small molecule antagonists of vitamin D receptor signaling (AID 588541).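 Note: receptor activated by calcitriol during compound treatment; series mostly up to about 77 µM; % is set by controls: 0 for no effect and ±100 for the full control effect.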 The gist of the method: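 VDR-UAS-bla HEK293T cells (2000/well, 2% charcoal-stripped FBS) were treated with titrated compounds plus 1-alpha,25-dihydroxyvitamin D3 (50 nM or 3 nM final) for 16 h at 37 C. CCF4 beta-lactamase fluorescence was read; Hill fits gave IC50.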

The target is the same in assay [7]. Put plainly: qHTS assay for small molecule agonists of vitamin D receptor signaling (AID 588543).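 Note: 0% = DMSO basal and 100% = reference agonist control.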 The gist of the method:
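Measured: β-lactamase reporter activity (CCF4, 405 nm excitation, 460/530 nm emission) in HEK293T VDR-UAS-bla cells after 16 h compound exposure at 37 °C. Normalization against 50 nM 1α,25-dihydroxyvitamin D3 and DMSO; Hill-fit EC50.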

Assay [8] concerns the target Retinoic acid receptor RXR-alpha (Homo sapiens) (UniProt P19793). Put plainly: qHTS assay for small molecule agonists of retinoid X receptor alpha signaling (AID 588544).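 For activation: 0% = DMSO basal wells and 100% = reference agonist.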 Note: potency is the fitted concentration of half-maximal effect.
The target of assay [9] is Thyroid hormone receptor beta (Homo sapiens) (UniProt P10828). Put plainly: qHTS assay for small molecule agonists of thyroid hormone receptor beta signaling (AID 588545).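 Note: 0% = DMSO only and 100% = 10 nM T3.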 The essentials: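 TR-UAS-bla GripTite HEK 293 cells (2500/well, medium with 2% charcoal/dextran FBS) were treated in agonist mode for 18 h at 37 C, titrated. Beta-lactamase was read by CCF4 ratio after 2 h; normalized to 10 nM T3 (100%) and DMSO, Hill-fitted for EC50 and efficacy.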

Assay [10] in a line: qHTS assay for small molecule antagonists of retinoid X receptor alpha signaling (AID 588546; active = well fitted inhibition curve with a large enough effect in the signal ratio, with a control signal flat, not every such curve was filed as active; the % refers to the signal ratio;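 note: cells stimulated with 9-cis-retinoic acid as agonist; % is set by controls: 0 for no effect and ±100 for the full control effect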). The settings on record: HEK293T RXRa-UAS-bla, beta-lactamase ratio, antagonist mode; measured here: W530 green channel, cytotoxicity proxy. The essentials: (§1)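 Beta-lactamase reporter inhibition, read as CCF4 fluorescence ratio (ex 405, em 460/530 nm) after 2 h at RT. HEK293T UAS-bla cells, 2500/well, were stimulated with 9-cis-RA at 500 or 100 nM final alongside test compound for 18 h at 37 C.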

Assay [11] deals with Retinoic acid receptor RXR-alpha (Homo sapiens) (UniProt P19793). The description is as above. The settings on record: HEK293T RXRa-UAS-bla, beta-lactamase ratio, antagonist mode. The essentials: as §1
The target of assay [12] is Thyroid hormone receptor beta (Homo sapiens) (UniProt P10828). Put plainly: qHTS assay for small molecule antagonists of thyroid hormone receptor beta signaling (AID 588547; active = well fitted inhibition curve with a large enough effect in the signal ratio, with a control signal flat, not every such curve was filed as active; the % refers to the signal ratio;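 note: cells stimulated with 0.4 nM T3 agonist during compound exposure; series mostly up to about 77 µM; % is set by controls: 0 for no effect and ±100 for the full control effect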). The settings on record: TR-UAS-bla HEK293, beta-lactamase ratio, antagonist mode, 18 h. The essentials:
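TR-UAS-bla GripTite HEK293 cells in 2% charcoal/dextran FBS medium were preincubated 4 h at 37 C, given compound (0.59 nM to 92 uM) plus 0.4 nM T3 (final) for 18 h, then CCF4 for 2 h at RT; Hill fit gave IC50.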

Assay [13] in a line: qHTS assay for environmental chemicals that activate the Aryl hydrocarbon Receptor (AhR) signaling pathway (AID 651777; active = well fitted curve in the direction sought with a large enough effect; an effect the other way counts as inactive or inconclusive; note: % of control where 0% means no effect; nearly all actives have a fitted effect of over 15% in size). The settings on record: 1A2-DRE human hepatoma cells, luciferase, 24 h; activation: stronger effect = higher value. The essentials: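 Human hepatoma 1A2-DRE cells, stably carrying a dioxin response element and CYP1A2 promoter driving luciferase, were exposed to compounds for 24 hr at 37 C and 5% CO2. Luciferase signal was then read after 30 min One-Glo at room temperature.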

A short description of assay [14]: qHTS assay for small molecule agonists of the antioxidant response element (ARE) signaling pathway measured by Nrf2-dependant transcriptional activity - cell viability counter screen (AID 720653; active = well fitted curve in the direction sought with a large enough effect in the repeat runs; an effect the other way counts as inactive or inconclusive; note: % is set by controls: 0 for no effect and ±100 for the full control effect). The settings on record: ARE-bla HepG2 viability, CellTiter-Glo ATP luminescence, 16 h; max response: stronger effect = lower value. The essentials:
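ARE-bla HepG2 cells (2,000/well) rested 5 hrs at 37C/5% CO2, then exposed to compounds in DMSO for 16 hrs. Viability was read in the same wells as intracellular ATP by luminescence, 30 min at room temperature after reagent addition.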

A short description of assay [15]: qHTS assay for cell viability of HEK293 cells (AID 743288; active = well fitted curve in the direction sought with a large enough effect; an effect the other way counts as inactive or inconclusive; note: % is set by controls: 0 for no effect and ±100 for the full control effect; nearly all actives have a fitted effect of over 50% in size). The settings on record: ATP luminescence (CellTiter-Glo), 18 h; max response: stronger effect = lower value. The essentials: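 Luminescent ATP quantitation served as the viability read-out. Cells (parental HEK293, 2,000/well) received compounds after at least 5 h at 37 C and were exposed for 18 h before a 30 min room-temperature reagent step.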

Assay [16] can be described thus: qHTS assay for cell viability of the p53RE-bla HCT-116 cell line (AID 743292; active = well fitted curve in the direction sought with a large enough effect; an effect the other way counts as inactive or inconclusive; note: % is set by controls: 0 for no effect and ±100 for the full control effect; nearly all actives have a fitted effect of over 55% in size). The essentials: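 CellSensor p53RE-bla HCT-116 cells, 4,000/well, preincubated 5 h at 37 C, then exposed to compounds in DMSO for 16 h at 37 C. Viability read as CellTiter-Glo luminescence (intracellular ATP) after 30 min at room temperature.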
Assay [17] deals with Nuclear receptor subfamily 1 group I member 2 (Rattus norvegicus) (UniProt Q9R1A7). Put plainly: qHTS assay for small molecule activators of the rat pregnane X receptor (rPXR) signaling pathway (AID 651751; call rule not given here; note: 0% is about no effect). The settings on record: rPXR reporter cells, luciferase (One-Glo), 24 h.
In assay [18] the target is Peroxisome proliferator-activated receptor alpha (Homo sapiens) (UniProt Q07869). Put plainly: qHTS assay for small molecule agonists of the peroxisome proliferator-activated receptor alpha (PPARalpha) signaling pathway (AID 651778; active = well fitted curve in the direction sought with a large enough effect; an effect the other way counts as inactive or inconclusive; note: % of control where 0% means no effect). The settings on record: PathHunter PPARalpha complementation, chemiluminescence, 6 h; max response: stronger effect = higher value. The essentials:
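Cells plated at 2,000/well and held overnight at 37 C, 5% CO2, then compound added by pin tool for 6 hr; after PathHunter detection reagent and 60 min at room temperature, chemiluminescence from enzyme complementation was read.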

A short description of assay [19]: qHTS assay for small molecule agonists of the antioxidant response element (ARE) signaling pathway measured by Nrf2-dependant transcriptional activity (AID 720636; active = well fitted curve in the direction sought with a large enough effect in the repeat runs; an effect the other way counts as inactive or inconclusive; note: % of control where 0% means no effect). The gist of the method:
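ARE-luc HepG2 cells carrying an Nrf2-responsive luciferase reporter were plated in medium with 1% dialyzed FBS, left 6 hr at 37 C to attach, then exposed to compound for 16 hr. Luciferase luminescence was read after ONE-Glo addition.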

Assay [20] can be described thus: qHTS assay for small molecule activators of the p53 signaling pathway (AID 651743; active = well fitted activation curve with a large enough effect in the signal ratio, not every such curve was filed as active; the % refers to the signal ratio; note: series mostly up to about 92 µM; % of control where 0% means no effect). The settings on record: HCT-116 p53RE-bla, beta-lactamase FRET ratio, 16 h; activation: stronger effect = higher value. The essentials:
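Cell-based beta-lactamase reporter (p53 response elements, HCT-116 background). After a 5-hour preincubation, cells received compound for 16 hours at 37 C; substrate development ran 2 hours at room temperature.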

Chain of Nuclear receptor subfamily 1 group I member 2 (Rattus norvegicus) (Q9R1A7 whole entry, looked up): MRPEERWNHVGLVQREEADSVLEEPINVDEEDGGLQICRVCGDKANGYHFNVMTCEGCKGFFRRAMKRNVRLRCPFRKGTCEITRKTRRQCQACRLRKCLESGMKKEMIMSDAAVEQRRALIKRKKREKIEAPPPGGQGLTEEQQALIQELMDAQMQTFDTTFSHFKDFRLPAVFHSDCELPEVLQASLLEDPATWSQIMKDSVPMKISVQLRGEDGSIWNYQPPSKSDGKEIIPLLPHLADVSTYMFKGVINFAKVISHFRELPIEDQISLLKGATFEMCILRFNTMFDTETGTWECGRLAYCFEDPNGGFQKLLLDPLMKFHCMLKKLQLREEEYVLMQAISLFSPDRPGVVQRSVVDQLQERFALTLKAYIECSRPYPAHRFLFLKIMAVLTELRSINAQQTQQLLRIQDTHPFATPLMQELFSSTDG
Chain of Retinoic acid receptor RXR-alpha (Homo sapiens) (P19793 whole entry, looked up): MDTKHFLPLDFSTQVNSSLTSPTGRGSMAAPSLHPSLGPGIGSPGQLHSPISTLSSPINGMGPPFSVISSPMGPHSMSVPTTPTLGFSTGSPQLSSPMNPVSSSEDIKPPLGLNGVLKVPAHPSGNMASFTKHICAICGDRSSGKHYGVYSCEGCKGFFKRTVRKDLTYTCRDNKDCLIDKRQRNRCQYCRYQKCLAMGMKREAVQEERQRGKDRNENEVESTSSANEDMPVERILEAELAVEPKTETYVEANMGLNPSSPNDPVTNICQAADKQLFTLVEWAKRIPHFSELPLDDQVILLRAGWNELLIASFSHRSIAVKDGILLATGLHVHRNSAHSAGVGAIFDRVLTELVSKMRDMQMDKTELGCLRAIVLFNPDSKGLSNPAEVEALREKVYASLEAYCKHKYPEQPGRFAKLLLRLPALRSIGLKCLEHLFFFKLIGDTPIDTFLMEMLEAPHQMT
Chain of Glucocorticoid receptor (Homo sapiens) (P04150 whole entry, looked up): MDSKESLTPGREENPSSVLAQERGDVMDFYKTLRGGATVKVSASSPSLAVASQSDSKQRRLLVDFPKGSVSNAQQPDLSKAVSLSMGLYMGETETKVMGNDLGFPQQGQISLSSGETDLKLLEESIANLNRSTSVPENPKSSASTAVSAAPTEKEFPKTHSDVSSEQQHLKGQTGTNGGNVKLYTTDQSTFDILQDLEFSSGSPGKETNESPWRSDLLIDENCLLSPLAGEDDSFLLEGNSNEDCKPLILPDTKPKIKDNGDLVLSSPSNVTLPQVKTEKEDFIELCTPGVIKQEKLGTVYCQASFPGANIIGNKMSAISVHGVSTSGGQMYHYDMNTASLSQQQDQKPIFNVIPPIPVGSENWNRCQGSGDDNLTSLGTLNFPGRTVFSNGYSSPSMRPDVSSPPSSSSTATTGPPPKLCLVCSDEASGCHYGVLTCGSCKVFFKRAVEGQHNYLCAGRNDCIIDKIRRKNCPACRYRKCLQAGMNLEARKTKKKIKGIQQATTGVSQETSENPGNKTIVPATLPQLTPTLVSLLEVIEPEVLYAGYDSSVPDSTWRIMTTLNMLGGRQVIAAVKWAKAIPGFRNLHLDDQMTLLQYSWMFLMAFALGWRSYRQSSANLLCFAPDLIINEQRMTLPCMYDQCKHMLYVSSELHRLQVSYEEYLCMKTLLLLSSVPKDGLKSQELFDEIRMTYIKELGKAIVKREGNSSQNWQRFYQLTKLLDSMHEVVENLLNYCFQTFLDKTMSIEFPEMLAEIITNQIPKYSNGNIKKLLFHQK
Chain of Thyroid hormone receptor beta (Homo sapiens) (P10828 whole entry, looked up): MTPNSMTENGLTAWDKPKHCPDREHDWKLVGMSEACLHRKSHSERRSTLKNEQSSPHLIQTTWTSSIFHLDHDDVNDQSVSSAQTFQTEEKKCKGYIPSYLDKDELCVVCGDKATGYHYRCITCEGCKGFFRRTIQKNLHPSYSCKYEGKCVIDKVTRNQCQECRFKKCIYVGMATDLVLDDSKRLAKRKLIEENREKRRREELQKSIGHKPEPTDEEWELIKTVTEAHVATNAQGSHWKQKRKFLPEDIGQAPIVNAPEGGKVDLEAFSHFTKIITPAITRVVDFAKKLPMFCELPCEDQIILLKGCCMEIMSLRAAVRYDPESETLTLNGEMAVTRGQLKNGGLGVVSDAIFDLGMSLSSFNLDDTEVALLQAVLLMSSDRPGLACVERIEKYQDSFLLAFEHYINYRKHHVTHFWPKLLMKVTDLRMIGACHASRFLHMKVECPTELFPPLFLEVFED
Chain of Peroxisome proliferator-activated receptor alpha (Homo sapiens) (Q07869 whole entry, looked up): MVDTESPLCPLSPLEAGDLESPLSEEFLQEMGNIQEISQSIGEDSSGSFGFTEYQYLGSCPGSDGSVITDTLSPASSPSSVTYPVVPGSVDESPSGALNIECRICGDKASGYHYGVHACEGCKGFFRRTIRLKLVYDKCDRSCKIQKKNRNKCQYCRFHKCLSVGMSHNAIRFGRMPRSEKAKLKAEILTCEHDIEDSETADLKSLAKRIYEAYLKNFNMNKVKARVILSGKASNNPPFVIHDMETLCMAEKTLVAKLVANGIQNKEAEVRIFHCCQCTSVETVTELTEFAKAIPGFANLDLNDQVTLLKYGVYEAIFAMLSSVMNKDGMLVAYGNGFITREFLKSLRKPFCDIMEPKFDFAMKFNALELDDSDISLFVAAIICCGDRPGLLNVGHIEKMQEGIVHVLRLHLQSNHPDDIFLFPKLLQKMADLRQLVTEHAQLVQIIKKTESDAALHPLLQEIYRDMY
Chain of Peroxisome proliferator-activated receptor delta (Homo sapiens) (Q03181 whole entry, looked up): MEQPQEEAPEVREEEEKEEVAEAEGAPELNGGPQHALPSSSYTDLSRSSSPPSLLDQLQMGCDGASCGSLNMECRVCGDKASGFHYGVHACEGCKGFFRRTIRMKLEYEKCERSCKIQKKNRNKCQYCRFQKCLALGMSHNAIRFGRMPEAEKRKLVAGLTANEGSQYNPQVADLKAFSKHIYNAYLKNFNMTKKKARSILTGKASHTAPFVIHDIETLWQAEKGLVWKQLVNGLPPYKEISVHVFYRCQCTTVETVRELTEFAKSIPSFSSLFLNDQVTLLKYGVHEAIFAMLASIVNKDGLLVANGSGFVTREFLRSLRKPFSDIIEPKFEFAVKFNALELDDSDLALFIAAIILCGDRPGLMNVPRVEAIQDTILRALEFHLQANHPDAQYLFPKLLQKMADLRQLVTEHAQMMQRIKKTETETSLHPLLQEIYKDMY
Chain of Vitamin D3 receptor (Homo sapiens) (P11473 whole entry, looked up): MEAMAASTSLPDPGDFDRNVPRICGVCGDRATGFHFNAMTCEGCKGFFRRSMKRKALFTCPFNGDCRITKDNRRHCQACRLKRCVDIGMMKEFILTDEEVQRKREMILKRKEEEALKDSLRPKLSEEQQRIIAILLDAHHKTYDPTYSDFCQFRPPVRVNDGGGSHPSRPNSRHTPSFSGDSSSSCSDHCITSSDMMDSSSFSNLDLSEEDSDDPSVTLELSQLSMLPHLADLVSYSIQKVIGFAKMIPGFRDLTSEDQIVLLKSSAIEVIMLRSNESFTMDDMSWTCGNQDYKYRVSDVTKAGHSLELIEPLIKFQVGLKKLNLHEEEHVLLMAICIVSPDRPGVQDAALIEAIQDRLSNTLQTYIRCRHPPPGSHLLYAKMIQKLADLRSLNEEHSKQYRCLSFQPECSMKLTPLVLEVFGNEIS
Chain of Peroxisome proliferator-activated receptor gamma (Homo sapiens) (P37231 whole entry, looked up): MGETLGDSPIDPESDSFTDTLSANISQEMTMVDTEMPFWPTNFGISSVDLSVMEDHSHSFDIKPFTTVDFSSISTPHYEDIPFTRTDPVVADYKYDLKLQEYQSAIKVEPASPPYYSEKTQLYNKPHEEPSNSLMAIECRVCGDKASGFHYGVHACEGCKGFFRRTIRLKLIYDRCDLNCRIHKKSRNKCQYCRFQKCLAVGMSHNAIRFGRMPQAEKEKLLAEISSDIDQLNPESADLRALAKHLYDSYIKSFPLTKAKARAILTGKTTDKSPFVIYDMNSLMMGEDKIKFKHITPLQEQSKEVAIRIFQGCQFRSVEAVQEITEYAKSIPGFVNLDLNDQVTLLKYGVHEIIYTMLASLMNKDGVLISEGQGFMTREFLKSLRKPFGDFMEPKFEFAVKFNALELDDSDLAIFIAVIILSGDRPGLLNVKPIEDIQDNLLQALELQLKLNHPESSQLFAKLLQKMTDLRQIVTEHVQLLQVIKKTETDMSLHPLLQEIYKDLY

For the compound `CNC(=O)/C=C(\C)OP(=O)(OC)OC`, the activation in [1] is -1.15% (inactive); in assay [13], 7.36% (inactive). The outcome in [2] and in assay [7] was inactive. Further, the max response in assay [3] is 32.8%; in [10], -16.8%; in assay [11], -15.9% (inactive); in assay [14] it was -10% (inactive); in [15], -10.5% (inactive); in assay [17], 0.645% (inactive). The Potency result in [4], in [5], in assay [6], in assay [8], in assay [9] and in assay [16] was “inactive” throughout. Besides, the activity change % (negative = inhibition) in assay [12] was -12.7% (inactive).

As to `O=C(NC(=O)c1c(F)cccc1F)Nc1ccc(OC(F)(F)C(F)OC(F)(F)F)c(Cl)c1` (stereo unspecified), the figures for the activation in assay [1] and in [13] were -15.7% (inactive) and 1.49% (inactive), respectively. Moreover, the outcome in assay [2] and in assay [7] was inactive. In addition, the max response in [3] was 59.9%; in [10] it was -11.8%; in assay [11], -13% (inactive); in assay [18], 0.139% (inactive); in assay [14], -4.81% (inactive); in [15] it was -16.7% (inactive). For the same compound, in assay [17], the max response is 1.96% (inactive). For the same compound, the Potency entry in assay [4], in assay [6], in assay [8], in [19] and in assay [16] was “inactive” in each case. Moreover, the activity change % (negative = inhibition) in [12] was 12.3% (inactive).

With `CCOP(=S)(OCC)Oc1nc(Cl)n(C(C)C)n1`, the activation in assay [1] is 12.9% (inactive); in [20], -5.02% (inactive). In addition, the Potency entry in assay [4], in assay [5], in [6], in [9] and in assay [19] was “inactive” in each case. Further, the compound was called inactive in assay [7]. Moreover, the max response in assay [10] is 10.5%; in assay [11], 14.2% (inactive); in assay [18], 0.789% (inactive); in assay [14], -6.76% (inactive); in [15], 6.35% (inactive).

With `Clc1ccc([C@@]2(Cn3cncn3)C[C@H](Br)CO2)c(Cl)c1`, the activation in [1] was 2.56% (inactive); in assay [20], 0.484% (inactive); in assay [13], 1.22% (inactive). Further, the Potency entry in assay [4], in [9] and in [19] was “inactive” in each case. Besides, the Potency in assay [8] was 14.1 µM (active). The max response was -6.47% in [10]; -7.83% (inactive) in [11]; 0.534% (inactive) in assay [18]; -1.58% (inactive) in [14]; -14.4% (inactive) in assay [15]. For the same compound, the activity change % (negative = inhibition) in [12] is 2.29% (inactive).

In the case of `C/C(=N\NC(=O)Nc1cc(F)cc(F)c1)c1ncccc1C(=O)O`, the activation in [1] was 10.9% (inactive) and -10.6% (inactive); in assay [13], 0.312% (inactive) and 2.08% (inactive). The Potency entry in assay [4], in [5], in assay [6], in assay [8], in assay [9] and in assay [19] was “inactive” in each case. The Potency result in assay [16] is “inactive”. Further, the call in assay [7] was inactive. The max response is -5.57% and -1.16% in assay [10]; -18.2% (inactive) and 0.0153% (inactive) in assay [11]; 0.136% (inactive) and -0.453% (inactive) in [18]; -4.25% (inactive) and -0.19% (inactive) in assay [14]; -5.69% (inactive) and -3.6% (inactive) in assay [15]; -0.995% (inactive) and 1.1% (inactive) in assay [17]. The activity change % (negative = inhibition) in assay [12] was -6.39% (inactive).

In the case of `CCC/C(=N\OCC)C1=C(O)CC(CC(C)SCC)CC1=O` (stereo unspecified), the results for the activation in assay [1], in assay [20] and in assay [13] were -6.86% (inactive), -6.84% (inactive) and 1.24% (inactive), respectively. Besides, the compound was called inactive in assay [2] and in assay [7]. Further, the max response in assay [3] was -49.6%; in assay [10], -1.11%; in assay [11], -23% (inactive); in [18] it was 0.062% (inactive); in [14], -2.32% (inactive); in [15], -13.8% (inactive). The max response in [17] is 0.0341% (inactive). The Potency entry in [4], in assay [5], in assay [6], in [8], in [9] and in assay [19] was “inactive” in each case. For the same compound, the Potency result in assay [16] is “inactive”.
